Drawing on ChEMBL document CHEMBL4513216, “Probing the Open Global Health Chemical Diversity Library for Multistage-Active Starting Points for Next-Generation Antimalarials” (ACS Infect Dis, 2020), this text covers INHIBITION for 53 compounds.

The campaign covered roughly 69,000 compounds. About 8,600 (12%) showed an effect of 50% or more. For the sample, strong results were picked, then their nearest neighbours and some compounds at random.

This experiment has as its system Plasmodium berghei. As to the kind of experiment: Screen against P. berghei liver stage (PbLuc), transformed with Luciferase, at 10uM. It is filed as functional, HepG2. As to conditions: tested at 10 uM.
Turning to `CCCOc1ccccc1CCCNc1ncnc2oc(C)nc12`, the INHIBITION amounted to 83.5%.
Regarding `Cc1cc(C(=O)N(CC(F)(F)F)C2CCOCC2)c(C)o1`, the INHIBITION is 15%.
The result for `O=c1[nH]c(-c2cccnc2)nc2c1CCN(S(=O)(=O)N1CCCC1)C2` reads 23.6%.
Turning to `CN(C)C(=O)CN1C(=O)[C@@H]2CC[C@H]1CN(Cc1ccccc1C#N)C2`, the INHIBITION was 23.9%.
The result for `CN1Cc2c(C(=O)Nc3cccnc3)ncn2-c2ccccc2S1(=O)=O` reads 45.1%.
Then `COc1cccc(OCC2CCCN(C(=O)c3cc(C)n[nH]3)C2)c1` (stereo not drawn), with 10.5%; and `CC1=CC[C@@H]2CN(C(=O)c3ccc(-c4nc[nH]n4)cc3)C[C@@H]2C1`, with 40.7%.
For the compound `OCC(CO)N1CCC(c2nccnc2Nc2cnccn2)CC1`, the INHIBITION is -42.9%.
Then `O=C(NCc1ccco1)[C@@]12CCO[C@@H]1CCN(CC1CCOCC1)C2`, with 11.4%.
As for `CCS(=O)(=O)NC[C@]12COC[C@H]1CN(Cc1ccncc1)C2`, the INHIBITION is 53.9%.
On to `CN(C)CCN1CCN(Cc2cccc(C#N)c2)Cc2cccnc21`, for which the INHIBITION stood at -4.32%.
`Cc1ccc(CN2CC[C@H]3[C@H](CC(Cn4cccn4)N3C)C2)s1` (stereo partly drawn): the INHIBITION is recorded as 25.3%.
For `COCCC(=O)N1CCN(CC2CC2)c2ccccc21`, the INHIBITION was 14.9%.
As for `Cc1ccccc1-n1ncc2c(=O)n(CCN3CCCCC3)cnc21`, the INHIBITION is recorded as -51.1%.
Consider `COCCNC(=O)Cn1cc(OCc2ccccc2F)c(=O)cc1CO`, for which the INHIBITION was determined as 10.5%.
Consider `CN(C)CCN(C)C1CCN(C(C(=O)O)c2ccc(F)c(Cl)c2)CC1` (stereo not drawn), for which the INHIBITION stood at 34.9%.
Then `O=C(Nc1ccc(F)cc1)N1CCN(Cc2noc(C3CC3)n2)CC1`, with -3.2%; and `CC1CN(Cc2cnn(C)c2)CCN1c1ccc2nncn2n1` (stereo not drawn), with 10%; and `Cn1cnnc1CN1CCC2(CCC(=O)N(Cc3ccccn3)C2)CC1`, with -42.2%.
`COc1cc(CNCC(O)c2cccc(F)c2)cc2c1OCO2` (stereo not drawn): the INHIBITION came to 44.1%.
Turning to `CCN1CCC2(CC1)CN(C(=O)c1cccnc1)c1ccc(Cl)cc12`, the INHIBITION was 60.2%.
`c1cnc2c(c1)cc([C@H]1CCCO1)n2CCN1CCOCC1`: the INHIBITION is reported as 30.1%.
As for `Cc1cc(C(=O)N2CCCC(C(=O)c3cccs3)C2)c(=O)[nH]c1C` (stereo not drawn), the INHIBITION turned out to be 33.3%.
Then `COc1cccc(C2CC(=O)Nc3nc(N)sc32)c1OC` (stereo not drawn), with 5.53%; and `COc1cccc(N2CCN(C(C(=O)O)c3ccc(OC)nc3)CC2)c1` (stereo not drawn), with 65.7%.
As to `C1CCN(CCOC2CCNC2)CC1` (stereo not drawn), the INHIBITION turned out to be 5.42%.
Then `CC(NCC(N)=O)c1c(F)cccc1Cl` (stereo not drawn), with 67.1%; and `CCN1CCN(C(=O)c2scnc2C)CC1`, with 26.4%; and `CCNc1cc2c(nn1)CCN(C(=O)C1CCc3ccccc31)C2` (stereo not drawn), with 11.2%.
Take `CNC(=O)CN1CCCC(Cc2ccccc2OC)C1` (stereo not drawn): the INHIBITION was 59%.
The result for `Cc1ncc2c(n1)CCN(C(C(N)=O)c1ccccc1)C2` (stereo not drawn) reads -4.4%; that for `COCc1cc(N(C)CCC(O)c2ccccc2)n2nccc2n1` (stereo not drawn), -27.3%; that for `O=C(c1ccsc1)N1CCO[C@@H]2CN(Cc3ccccn3)CC[C@@H]2C1`, -31.3%.
For `O=c1c2cccnc2ccn1Cc1nccn1C1CC1`, the INHIBITION was 14.9%.
On to `Cc1[nH]c2nc(CNc3cccc(Cl)c3)nn2c(=O)c1C`, for which the INHIBITION is given as -10.7%.
Turning to `Cc1nc(CN2CCCc3cc(OC(F)(F)F)ccc32)oc1C`, the INHIBITION is on record as 37.9%.
Then `CN1CCN(C(=O)C2SCCc3sccc32)CC1` (stereo not drawn), with 39.7%; and `CSc1ncccc1C(=O)NCc1ccc(N(C)C)cc1`, with -25.1%.
Then `Cc1cc(=O)n(CC(=O)NC(C)C)c(Nc2ccc(F)c(C)c2)n1`, with 64.2%.
The result for `Cc1ncsc1C(=O)N1CCCC(CO)(CC2CC2)C1` (stereo not drawn) reads 29.4%; that for `CCOc1ncnc2c1CCN(S(=O)(=O)CC)CC2`, 30.5%; that for `O=C(Nc1ccccc1)c1nn(C2CCS(=O)(=O)C2)c2c1CCCC2` (stereo not drawn), 66.3%.
On to `Cc1ncccc1-c1cc2cccnc2n1CCCNC(=O)C1CC1`, for which the INHIBITION was 25.8%.
As for `Cc1cccc(NCC(=O)Nc2cc(F)ccc2F)c1C(N)=O`, the INHIBITION is recorded as -33.7%.
Consider `O=C(C1CC=CC1)N1CCC2(CCN(Cc3cccc(F)c3)CC2)C1`, for which the INHIBITION worked out at 59.8%.
Turning to `CN(C)CCO[C@H]1CN(Cc2ccoc2)[C@@H]2COC[C@H]12`, the INHIBITION stood at 3.25%.
Then `O=C(C1CCCN(Cc2cccnc2)C1)N1CCc2sccc2C1` (stereo not drawn), with 55.5%.
For the compound `CN(C)c1cc(CNC(=O)Nc2cccnc2N2CCCC2)ccn1`, the INHIBITION was -60.4%.
As to `Cc1cc(S(=O)(=O)N2CCc3ccc(F)cc32)cc(C(=O)O)c1C`, the INHIBITION is recorded as 61.3%.
As for `O=C(Cc1c[nH]c2ccccc12)N1CCC(Nc2cccnn2)CC1`, the INHIBITION is recorded as 21.8%.
Regarding `O=C(NCc1cccc(N2CC=CC2)c1)NC1CC1`, the INHIBITION is recorded as -37.7%.
The result for `CCc1ncc2c(n1)CN(Cc1cc(C)on1)CC2` reads 35.4%; that for `COCCN(Cc1ccc(F)cc1Cl)C(=O)c1cc(C)n[nH]1`, 32.5%.
